# Laboratory results published in PMC5540273 (PLoS ONE, 2017).
# Test system: AURKC
# Conditions: concentration: 1 μM, replicates: in singlicate; n = 1
# 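Further: KINOMEscan kinase panel screen.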
row,Compound,%Inh
1,COc1cc(Nc2nccc(N3CCC(NS(=O)(=O)c4ccc(NC(C)=O)cc4)CC3)n2)cc(OC)c1OC [GSK1379825],71%
2,Cc1cc(-c2ccnc(Nc3cccc(C#N)c3)n2)cc(C)c1O [GSK1440913],70%
3,Cc1ccc(C)c(NC(=O)Nc2ccc(C)c(-c3ccc(C(=O)Nc4ccncc4)cc3)c2)c1 [GSK1398473],22%
4,CN(C)CCNS(=O)(=O)c1ccc(-c2ccnc3[nH]ccc23)cc1 [GSK977620],85%
5,O=C(Nc1n[nH]c2nc(-c3cccc(O)c3)ccc12)C1CC1 [SB-711805],23%
6,COc1cccc(C2=C(Nc3cccc(O)c3)C(=O)NC2=O)c1 [SB-390771],0%
7,CSc1ccc(NC2=C(c3ccc(Cl)cc3)C(=O)NC2=O)cc1 [SB-317658],2%
8,Cc1ccc(O)cc1Nc1ccnc2cc(-c3ccc(CN4CCCCC4)o3)ccc12 [GW557777],15%
9,Fc1cc(Cl)ccc1Nc1ccnc2cc(-c3ccc(CN4CCOCC4)o3)ccc12 [GW560109],35%
10,COC(=O)Nc1nc2ccc(Oc3ccc(NC(=O)Nc4cc(C(F)(F)F)ccc4F)cc3)cc2[nH]1.Cl [GW654607],42%
11,CN(c1ccc(NC(=O)N2CCN(CCCN3CCOCC3)CC2)cc1)c1ccnc(Nc2ccc(CS(C)(=O)=O)cc2)n1.Cl [GW830899],75%
12,CCn1c(-c2nonc2N)nc2c(-c3ccccc3)ncc(OCCCN)c21.O=C(O)C(F)(F)F.O=C(O)C(F)(F)F [GSK260205],0%
13,COc1cc(Nc2nccc(N3CCC(NC(=O)Nc4ccc5c(c4)OCO5)C3)n2)cc(OC)c1OC (stereo not shown) [GSK1379766],90.1%
14,Cc1ccc(NC(=O)c2ccnc(N3CCCCC3)c2)cc1-c1ccc(C(=O)NCC2CC2)cc1 [GW775610],35%
15,COC(=O)Nc1nc2ccc(Oc3ccc(CC(=O)Nc4cc(C(F)(F)F)ccc4F)cc3)cc2[nH]1 [GW680903],52%
16,COc1ccc(NC(=O)c2ccoc2)cc1-c1ccc(C(=O)NCC2CC2)cc1 [GW810437],0%
17,Cc1cccc(Nc2nc(NCCN)ncc2C(N)=O)c1 [GSK1292139],25%
18,Cl.N#CCc1ccc(Nc2nccc(Nc3ccc(Oc4ccccc4)cc3)n2)cc1 [GW639905],34%
19,Fc1cc(Cl)ccc1Nc1ccnc2cc(-c3ccc(CN4CCSCC4)o3)ccc12 [GW560106],18%

row,Compound,%Inh
1,NCCC(NC(=O)c1cc(Br)c(-c2ccnc3[nH]ccc23)s1)c1ccccc1.O=C(O)C(F)(F)F.O=C(O)C(F)(F)F (stereo not shown) [GSK1307810],99.7%
2,O=C(O)C(F)(F)F.O=c1[nH]ccc2nc(N[C@@H]3CCNC3)nc(Nc3ccc4c(c3)S(=O)(=O)CC4)c12 [GSK2181306],87%
3,Cc1ccccc1CC(=O)N1CCc2cc(-c3cn(C)c4ncnc(N)c34)ccc21 [GSK2603346],100%
4,CCNC(=O)/C=C/c1n[nH]c2cc(Sc3ccccc3C(=O)NC)ccc12,84%
5,Nc1ncc(-c2ccc3nccc(-c4ccncc4)c3c2)cc1S(=O)(=O)N1CCCCC1 [GSK1693850],35%
6,CS(=O)(=O)c1cccc(CNc2nc(Nc3ccc4c(c3)CCC(=O)N4)ncc2C(F)(F)F)c1,71%
7,COc1ccc(C)c(Nc2ccnc(Nc3ccc(-c4cnc[nH]4)cc3)n2)c1.Cl [GW784041],56%
8,O=C(O)C(F)(F)F.O=c1[nH]ccc2nc(N[C@@H]3CCNC3)nc(Nc3cc(Cl)cc(Cl)c3)c12 [GSK2188764],69%
9,Cl.Cl.NC(CNC(=O)c1cc(Br)c(-c2ccnc3[nH]ccc23)s1)c1ccccc1 (stereo not shown) [GSK1322949],95.2%
10,COC(=O)Nc1nc2cc(Oc3ccc(NC(=O)Nc4cccc(SC)c4)cc3)ccc2[nH]1.Cl [GW697999],43%
11,CCOc1nccc(-c2c(-c3ccc(F)cc3)ncn2C2CCNCC2)n1 [SB-249175],15%
12,Cl.Cl.NCC(NC(=O)c1cc(-c2cccnc2)c(-c2ccnc3[nH]ccc23)s1)c1ccccc1 (stereo not shown) [GSK1323434],36%
13,Nc1ncnc2scc(-c3ccc(NC(=O)Cc4cc(F)ccc4F)cc3)c12.O=C(O)C(F)(F)F [SB-731254-M],45%
14,Cn1cc(-c2ccc3c(c2)CCN3C(=O)Cc2cc(F)cc(C(F)(F)F)c2)c2c(N)ncnc21 [GSK2635225],54%
15,COc1cccc2c(-c3ccncc3)c(-c3ccc(F)cc3)nn12 [GW468513],17%
16,COc1cccc(NC(=O)NCCNc2ccnc(Nc3ccc(F)cc3)n2)c1 [GSK1379879],45%
17,Cn1cc(-c2ccc3c(c2)CCN3C(=O)Cc2cc(F)cc(F)c2F)c2c(N)ncnc21 [GSK2634140],59%
18,CN(C)CCOc1ccc(-c2cc(-c3ccc(Cl)c(O)c3)c(-c3ccncc3)[nH]2)cc1.Cl.Cl [SB-684387],0%
